Hits are enriched below; roughly 4.5% of the tested compounds scored in any of these assays.
tim23-1 inh: tim23-1 yeast growth inhibition. S. cerevisiae tim23-1 growth, BacTiter-Glo luminescence, 24 h. hit rate 1.3% among 330,000. inhibition, % at 20 µM. AID 463212;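 active = growth inhibition of the mutant yeast at or above 50%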;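 note: temperature-sensitive mutant grown at 25 °C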
SKKanGAS inh: inhibitors of SKKanGAS S. pyogenes growth in kanamycin (SK-promoter or general growth effect). BacTiter-Glo, 6 h. inhibition, % at 7.5 µM. hit rate 1.3% among 300,000. AID 1662;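 active = mean replicate score, as percent of positive control median, at least 50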;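 note: strain carries kanamycin resistance gene driven by streptokinase promoter and grows in 40 µg/ml kanamycin; loss of luminescence reflects streptokinase promoter inhibition or plain growth inhibition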
NLRP3 yeast inh: inhibitors of NALP3 inflammasome in yeast; Yeast reconstituted NLRP3/ASC/caspase-1, beta-gal luminescence, 24 h; inhibition, % at 10 µM; hit rate 0.39% among 330,000;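 active = inhibition of 50% or more; inactive = inhibition below 50%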
PfHsp90 yeast 2: reduces growth (ATP signal) of yeast expressing P. falciparum Hsp90; AID 504621; inhibition, % at 9.4 µM; hit rate 0.32% among 310,000; S. cerevisiae expressing PfHsp90, BacTiter-Glo ATP, 48 h; yeast lacking PDR1 and PDR3 efflux regulators;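 active = every replicate shows inhibition above about 80%, whatever the replicate mean, limit read from the data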
TIM10 inh: growth inhibitors of TIM10 yeast strain | S. cerevisiae TIM10 strain growth, BacTiter-Glo luminescence, 24 h | AID 463195 | inhibition, % at 10 µM | hit rate 1.4% among 330,000;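 active = inhibition of 40% or more at the single tested concentration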;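 note: wild-type TIM10 isogenic control strain grown at permissive 25 °C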
tim10-1 inh: tim10-1 yeast growth inhibition. S. cerevisiae tim10-1 ts strain growth, BacTiter-Glo, 24 h. inhibition, % at 20 µM. hit rate 2.2% among 330,000;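 active = inhibition of at least 40%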;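 note: mutant grown at 25 °C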
tim10-1 conf: confirmation of tim10-1 mutant yeast growth inhibitors | shares compounds with tim10-1 inh | S. cerevisiae tim10-1 ts strain growth, BacTiter-Glo, 24 h | inhibition, % at 20 µM | hit rate 56% among 7,400;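 active = inhibition of yeast growth at or above a set limit in either of two repeat tests at 20 µM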;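 note: tim10-1 mutant grown at permissive 25 °C to find synthetic lethal compounds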
Each line names hits and unclear results; the compound was inactive in the other large screens (follow-up assays come after a bar, where shown).

CC1CCN(c2ccc(S(=O)(=O)N3CCC(C)CC3)cc2N)CC1	tim10-1 inh 41 | tim10-1 conf inactive
Cc1cc(S(=O)(=O)N2CCCC2)ccc1OCC(=O)Nc1ccccc1	none
Cc1cc(C)cc(C(=O)N2CCCCC2)c1	none (no result: tim23-1 inh, SKKanGAS inh, NLRP3 yeast inh, TIM10 inh, tim10-1 inh)
CCN(CC)C(=O)CSc1nsc(SCC(=O)N(CC)CC)c1C#N	none (no result: SKKanGAS inh)
O=C(COC(=O)c1ccc([N+](=O)[O-])o1)NCCCc1ccccc1	none (no result: SKKanGAS inh)
Cc1[nH]c2ccc(C(=O)N3CCN(c4ccc(F)cc4)CC3)cc2c1C	tim10-1 inh 54 | tim10-1 conf inactive
CCC(C)c1ccc(NC(=O)CC(C)=O)cc1 (centres undefined)	tim10-1 inh 42 | tim10-1 conf inactive
COc1ccc(-c2csc(N)n2)cc1	none
COc1cccc(-c2nn3c(-c4cccc(C)c4)nnc3s2)c1	tim10-1 inh 44 | tim10-1 conf inactive
Clc1ccc(Cl)c(OCCCCN2CCCCC2)c1	none
O=C(c1ccc2nc(-c3ccco3)c(-c3ccco3)nc2c1)N1CCN(c2ccccc2)CC1	tim10-1 inh 42 | tim10-1 conf 33
CCOC(=O)C1(Cc2cccc(F)c2)CCN(C(=O)C2CCCO2)CC1 (centres undefined)	none
Clc1ccc(Cn2ncc3c(N4CCCCC4)ncnc32)c(Cl)c1	tim10-1 inh 43 | tim10-1 conf inactive
Cc1ccc(C(=O)NCCC2=CCCCC2)cc1S(=O)(=O)N1CCCCC1	tim10-1 inh 41 | tim10-1 conf inactive
Cc1cc(NCCC(C)C)n2nc(C)c(-c3ccccc3)c2n1	tim10-1 inh 45 | tim10-1 conf inactive
CCCCC(=O)Nc1nnc(CCOC)s1	none (no result: PfHsp90 yeast 2)
COc1ccccc1C(=O)NCCC(=O)NNC(=O)C1COc2ccccc2O1 (centres undefined)	none
CC/C(=N\NC(=S)Nc1cc(C)ccc1C)c1ccc(OC(F)F)cc1	SKKanGAS inh 69, tim10-1 inh 58 | tim10-1 conf 36
CCc1nc2ccc(C(=O)NCCc3ccc(OC)cc3)cc2nc1CC	tim10-1 inh 40 | tim10-1 conf inactive
CC(C)N=C1NN=C(c2cccs2)CS1	none
Cc1ccc(-n2nc(C)c(C(=O)Nc3cccc(C(=O)NC4CC4)c3)n2)c(C)c1	tim10-1 inh 44.1 (no result: SKKanGAS inh) | tim10-1 conf inactive
Cc1cc(C(F)(F)F)n2nc(-c3cnn(C)c3C(F)(F)F)c(Br)c2n1	tim10-1 inh 40.8 | tim10-1 conf inactive
COC(=O)c1ccccc1NC(=O)CSc1nc(O)cc(=O)n1C1CCCC1	tim10-1 inh 46 | tim10-1 conf inactive
Cc1cccc(N2CCN(S(=O)(=O)c3ccc4c(c3)OCCO4)CC2)c1C	tim10-1 inh 46 | tim10-1 conf 32
Cc1ccc(CSCC(=O)Nc2cc(S(=O)(=O)N3CCOCC3)ccc2OC(C)C)cc1	none
O=C(O)c1ccccc1OCc1nc2ccccc2s1	none
CCc1ccccc1OCC(=O)Nc1cccc(S(=O)(=O)N2CCCC2)c1	tim10-1 inh 42 (no result: SKKanGAS inh) | tim10-1 conf inactive
O=C1Cc2ccccc2N1c1ccccc1	none
O=C(CC(=O)c1ccccc1)CS(=O)(=O)c1ccccc1	none (no result: tim23-1 inh, SKKanGAS inh, NLRP3 yeast inh, TIM10 inh, tim10-1 inh)
C=C(C)CNC(=S)N=Nc1c(O)[nH]c2ccc([N+](=O)[O-])cc12	tim10-1 inh 42 | tim10-1 conf inactive
CCOc1ccc(NC(=O)CSc2nnc(C3CC3)n2C)cc1S(=O)(=O)N1CCCCC1	none (no result: SKKanGAS inh, PfHsp90 yeast 2)
Cc1ccnc(SCCn2c(N3CC(C)CC(C)C3)nc3c2c(=O)n(C)c(=O)n3C)n1 (centres undefined)	tim10-1 inh 44 | tim10-1 conf inactive
c1cncc(-c2ccc3ncnc(NCc4cccs4)c3c2)c1	none (no result: SKKanGAS inh)
O=c1[nH]c(CN2CCN(S(=O)(=O)c3ccc(Cl)cc3)CC2)nc2cc(Cl)ccc12	tim10-1 inh 48 | tim10-1 conf 31
CCc1ccc(CNC(=O)c2ccc(NC(=O)C3=CSCCO3)cc2)cc1	tim10-1 inh 44 | tim10-1 conf inactive
Cc1ccccc1-c1oc(C)c(C)[n+]1[O-]	none
Cc1cc(C)n2c(SCc3ccccc3Cl)nnc2n1	tim10-1 inh 42.8 | tim10-1 conf inactive
COc1ccc(NC(=O)c2cc(-c3ccccc3O)n[nH]2)cc1Cl	none
Cc1cccn2cc(CSc3nnc(Nc4ccc(C(C)C)cc4)s3)nc12	tim10-1 inh 45 | tim10-1 conf inactive
Cc1nnc(SC2CC(=O)N(c3ccccc3)C2=O)s1 (centres undefined)	tim10-1 inh 47 | tim10-1 conf 38
Cc1nc(SCc2nc3ccc(Br)cc3[nH]2)c2oc3ccccc3c2n1	none (no result: SKKanGAS inh)
Cc1ccc(F)c([C@H]2C3C=CCC(c4ccccc4)C3C(=O)N2Cc2ccccc2)c1 (some centres undefined)	SKKanGAS inh 50, tim10-1 inh 44 | tim10-1 conf 31
c1ccc(Cn2cnc3ccccc32)cc1	none (no result: SKKanGAS inh)
Cc1ccccc1-c1nc2ccccc2c(=O)n1/N=C/c1ccccc1[N+](=O)[O-]	tim10-1 inh 44.1 (no result: PfHsp90 yeast 2) | tim10-1 conf inactive
CC(C)(C)n1nnnc1C(c1cccnc1)N1CCN(c2cccc(C(F)(F)F)c2)CC1 (centres undefined)	none
Cc1ccc(S(=O)(=O)N/N=C/c2ccc(C#N)cc2)cc1	none
CCOc1cccc2sc(N(CCN(C)C)C(=O)/C=C/c3cccs3)nc12	tim10-1 inh 47 | tim10-1 conf 32
COc1ccc(-c2cc(C3CCN(CC(O)C(F)(F)F)CC3)[nH]n2)cc1 (centres undefined)	none
CN1CCN(Cc2cc(COCc3ccccc3)c3cccnc3c2O)CC1	tim10-1 inh 47 | tim10-1 conf inactive
COc1ccc2ccccc2c1/C=N/NC(=S)Nc1cc(S(=O)(=O)N2CCOCC2)ccc1N1CCOCC1	none
CN(C)CCNC(=S)Nc1ccccc1Cl	none
COc1cc(OC)cc(C(=O)Oc2c(CN3CCOCC3)cc(Cl)c3cccnc23)c1	none
O=C(COc1ccc([N+](=O)[O-])cc1)Nc1nc(-c2ccccn2)cs1	SKKanGAS inh 57, tim10-1 inh 42 (no result: PfHsp90 yeast 2) | tim10-1 conf inactive
COc1ccc(CCNC(=O)CCc2nc3sc4c(c3c(=O)[nH]2)CCCC4)cc1	tim10-1 inh 97 | tim10-1 conf inactive
CO/N=C(\c1nonc1N)N1CCN(c2ccc([N+](=O)[O-])cc2Cl)CC1	none
